Where “and” joins values, the source holds several entries; their conditions need not be identical. Equal values may be shown once. Hit rate of the full screen: of about 5,500 compounds, about 2,000 (36%) were called active. Another 18% or so got no clear call; they are omitted. Cut-off read from the data, not from the text of the source: active = normalized growth mostly below about 0.91 (no sharp cut-off); inconclusive = no clear call, values can overlap the other calls; inactive = mostly above about 0.92. The list shows a part of the results.
Assay: chemical genetic growth profiling, strain panel (AID 1159580);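 note: tested at 20 µM; growth read once vehicle control cultures reached saturation at 30 °C; 1 = growth at the plate median or of vehicle wells; lower values mean less growth of the strain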
Settings: growth OD

Measured: normalized growth

NCCCC(=O)O
inactive: S. cerevisiae deletion strains, locus YAL013W, strain DEP1, stronger effect = lower value 1 and 0.982 | S. cerevisiae deletion strains, locus YAL040C, strain CLN3, stronger effect = lower value 0.965 | S. cerevisiae deletion strains, locus YBR021W, strain FUR4, stronger effect = lower value 1.01 | S. cerevisiae deletion strains, locus YBR229C, strain ROT2, stronger effect = lower value 1.01 | S. cerevisiae deletion strains, locus YCL029C, strain bik1, stronger effect = lower value 1.04 | S. cerevisiae deletion strains, locus YDL035C, strain GPR1, stronger effect = lower value 1.01 | S. cerevisiae deletion strains, locus YDL074C, strain BRE1, stronger effect = lower value 1.01 | S. cerevisiae deletion strains, locus YDL101C, strain DUN1, stronger effect = lower value 1.01 | S. cerevisiae deletion strains, locus YDL134C, strain PPH21, stronger effect = lower value 1.01 | S. cerevisiae deletion strains, locus YDL185W, strain tfp1, stronger effect = lower value 1.01 | S. cerevisiae deletion strains, locus YDL192W, strain arf1, stronger effect = lower value 1.02 | S. cerevisiae deletion strains, locus YDR101C, strain arx1, stronger effect = lower value 1.03 | S. cerevisiae deletion strains, locus YDR150W, strain NUM1, stronger effect = lower value 1.01 | S. cerevisiae deletion strains, locus YDR162C, strain NBP2, stronger effect = lower value 1 | S. cerevisiae deletion strains, locus YDR318W, strain mcm21, stronger effect = lower value 1.02 | S. cerevisiae deletion strains, locus YDR363W, strain ESC2, stronger effect = lower value 1.02 | S. cerevisiae deletion strains, locus YDR388W, stronger effect = lower value 1.02 | S. cerevisiae deletion strains, locus YDR502C, strain sam2, stronger effect = lower value 1.03 | S. cerevisiae deletion strains, locus YEL061C, strain CIN8, stronger effect = lower value 1 | S. cerevisiae deletion strains, locus YER002W, strain NOP16, stronger effect = lower value 0.993 | S. cerevisiae deletion strains, locus YER110C, stronger effect = lower value 1.04 | S. cerevisiae deletion strains, locus YER155C, strain BEM2, stronger effect = lower value 1.01 | S. cerevisiae deletion strains, locus YER167W, strain BCK2, stronger effect = lower value 1.01 | S. cerevisiae deletion strains, locus YGL078C, strain dbp3, stronger effect = lower value 1.03 | S. cerevisiae deletion strains, locus YGL086W, strain mad1, stronger effect = lower value 1.02 | S. cerevisiae deletion strains, locus YGL248W, strain PDE1, stronger effect = lower value 1.01 | S. cerevisiae deletion strains, locus YGR078C, strain PAC10, stronger effect = lower value 1.01 | S. cerevisiae deletion strains, locus YGR135W, strain pre9, stronger effect = lower value 1.04 | S. cerevisiae deletion strains, locus YGR229C, strain SMI1, stronger effect = lower value 1.03 and 0.998 | S. cerevisiae deletion strains, locus YGR252W, strain gcn5, stronger effect = lower value 1.07 | S. cerevisiae deletion strains, locus YHR030C, strain SLT2, stronger effect = lower value 1.01 | S. cerevisiae deletion strains, locus YHR079C, strain IRE1 (second series), stronger effect = lower value 1.02 | S. cerevisiae deletion strains, locus YHR079C, strain IRE1, stronger effect = lower value 0.994 | S. cerevisiae deletion strains, locus YHR094C, strain hxt1, stronger effect = lower value 1.02 | S. cerevisiae deletion strains, locus YHR129C, strain ARP1, stronger effect = lower value 1 | S. cerevisiae deletion strains, locus YHR200W, strain rpn10, stronger effect = lower value 1.02 | S. cerevisiae deletion strains, locus YIL066C, strain RNR3, stronger effect = lower value 1.01 | S. cerevisiae deletion strains, locus YIL073C, strain SPO22, stronger effect = lower value 1.06 | S. cerevisiae deletion strains, locus YIL125W, strain kgd1, stronger effect = lower value 1.02 | S. cerevisiae deletion strains, locus YIR030C, strain dcg1, stronger effect = lower value 1.04 | S. cerevisiae deletion strains, locus YJL095W, strain BCK1, stronger effect = lower value 1.01 and 0.999 | S. cerevisiae deletion strains, locus YJL134W, strain LCB3, stronger effect = lower value 1.01 | S. cerevisiae deletion strains, locus YJL168C, strain set2, stronger effect = lower value 1.03 | S. cerevisiae deletion strains, locus YJL187C, strain SWE1 (second series), stronger effect = lower value 1.01 | S. cerevisiae deletion strains, locus YJR043C, strain POL32, stronger effect = lower value 1 | S. cerevisiae deletion strains, locus YJR066W, strain TOR1, stronger effect = lower value 0.949 | S. cerevisiae deletion strains, locus YJR075W, strain HOC1, stronger effect = lower value 1.01 | S. cerevisiae deletion strains, locus YKL009W, strain mrt4, stronger effect = lower value 0.999 | S. cerevisiae deletion strains, locus YKL068W, stronger effect = lower value 1.01 | S. cerevisiae deletion strains, locus YKL085W, strain MDH1 (second series), stronger effect = lower value 1 | S. cerevisiae deletion strains, locus YKL085W, strain MDH1, stronger effect = lower value 1 | S. cerevisiae deletion strains, locus YKL190W, strain CNB1, stronger effect = lower value 1 | S. cerevisiae deletion strains, locus YKR001C, strain vps1, stronger effect = lower value 1.03 | S. cerevisiae deletion strains, locus YLR039C, strain RIC1, stronger effect = lower value 0.999 | S. cerevisiae deletion strains, locus YLR058C, strain SHM2, stronger effect = lower value 1.01 | S. cerevisiae deletion strains, locus YLR102C, strain apc9, stronger effect = lower value 1.03 | S. cerevisiae deletion strains, locus YLR113W, strain HOG1, stronger effect = lower value 0.996 | S. cerevisiae deletion strains, locus YLR262C, strain YPT6, stronger effect = lower value 1 | S. cerevisiae deletion strains, locus YLR268W, strain sec22, stronger effect = lower value 1.03 | S. cerevisiae deletion strains, locus YLR330W, strain CHS5, stronger effect = lower value 1 | S. cerevisiae deletion strains, locus YLR342W, strain FKS1 (second series), stronger effect = lower value 0.994 | S. cerevisiae deletion strains, locus YLR371W, strain rom2, stronger effect = lower value 1.03 | S. cerevisiae deletion strains, locus YLR418C, strain cdc73, stronger effect = lower value 1.08 | S. cerevisiae deletion strains, locus YML016C, strain PPZ1, stronger effect = lower value 1.01 | S. cerevisiae deletion strains, locus YML032C, strain rad52, stronger effect = lower value 1.04 | S. cerevisiae deletion strains, locus YML124C, strain tub3, stronger effect = lower value 1.03 | S. cerevisiae deletion strains, locus YMR078C, strain ctf18, stronger effect = lower value 1.03 | S. cerevisiae deletion strains, locus YMR223W, strain ubp8, stronger effect = lower value 1.02 | S. cerevisiae deletion strains, locus YMR263W, strain SAP30, stronger effect = lower value 1.01 | S. cerevisiae deletion strains, locus YMR307W, strain GAS1, stronger effect = lower value 1.02 | S. cerevisiae deletion strains, locus YNL067W, strain RPL9B, stronger effect = lower value 1.01 | S. cerevisiae deletion strains, locus YNL128W, strain TEP1, stronger effect = lower value 1.02 and 0.979 | S. cerevisiae deletion strains, locus YNL153C, strain GIM3, stronger effect = lower value 1.01 | S. cerevisiae deletion strains, locus YNL175C, strain NOP13, stronger effect = lower value 0.995 | S. cerevisiae deletion strains, locus YNL183C, strain NPR1, stronger effect = lower value 0.918 | S. cerevisiae deletion strains, locus YNL197C, strain WHI3, stronger effect = lower value 0.975 | S. cerevisiae deletion strains, locus YNL224C, strain SQS1, stronger effect = lower value 1.02 | S. cerevisiae deletion strains, locus YNL233W, strain BNI4, stronger effect = lower value 1 | S. cerevisiae deletion strains, locus YNL250W, strain rad50, stronger effect = lower value 1.03 | S. cerevisiae deletion strains, locus YNL271C, strain bni1, stronger effect = lower value 1.03 | S. cerevisiae deletion strains, locus YNL298W, strain CLA4, stronger effect = lower value 1.05 | S. cerevisiae deletion strains, locus YNL307C, strain MCK1, stronger effect = lower value 1.03 | S. cerevisiae deletion strains, locus YNL322C, strain KRE1, stronger effect = lower value 1.01 and 0.99 | S. cerevisiae deletion strains, locus YNR052C, strain pop2, stronger effect = lower value 1.02 | S. cerevisiae deletion strains, locus YOL006C, strain TOP1, stronger effect = lower value 1.03 | S. cerevisiae deletion strains, locus YOL012C, strain htz1 1.29 | S. cerevisiae deletion strains, locus YOL147C, strain pex11, stronger effect = lower value 1.04 | S. cerevisiae deletion strains, locus YOR061W, strain CKA2, stronger effect = lower value 1.01 | S. cerevisiae deletion strains, locus YOR069W, strain VPS5, stronger effect = lower value 1 | S. cerevisiae deletion strains, locus YOR083W, strain WHI5 (second series), stronger effect = lower value 0.99 | S. cerevisiae deletion strains, locus YOR136W, strain idh2, stronger effect = lower value 1.02 | S. cerevisiae deletion strains, locus YOR144C, strain elg1, stronger effect = lower value 1.03 | S. cerevisiae deletion strains, locus YOR184W, strain ser1, stronger effect = lower value 1.03 | S. cerevisiae deletion strains, locus YOR231W, strain MKK1, stronger effect = lower value 1 | S. cerevisiae deletion strains, locus YOR316C, strain cot1, stronger effect = lower value 1.03 | S. cerevisiae deletion strains, locus YPL055C, strain LGE1, stronger effect = lower value 1.03 | S. cerevisiae deletion strains, locus YPL241C, strain CIN2, stronger effect = lower value 0.999 | S. cerevisiae deletion strains, locus YPL256C, strain CLN2, stronger effect = lower value 0.985 | S. cerevisiae deletion strains, locus YPR119W, strain clb2, stronger effect = lower value 1.02 | S. cerevisiae deletion strains, locus YPR141C, strain kar3, stronger effect = lower value 1.02 | S. cerevisiae deletion strains, locus YPR163C, strain tif3, stronger effect = lower value 1.04 | S. cerevisiae deletion strains, locus YPR167C, strain met16, stronger effect = lower value 1.02 | S. cerevisiae deletion strains, strain wtn01, stronger effect = lower value 1.03 | S. cerevisiae strains, strain wild type, stronger effect = lower value 1.01
